Molecules are shown by their SMILES. Active and inactive are the calls of the source. Unless noted, the rule behind the calls is not given here.

For test [1], the system named is XIP peptide (Xip251-270) binding. The experiment in a line: XIP fragment 251-270 binding compounds – biochemical, small-molecule microarray, fluorescence 635/667 nm, 0.1 µg/mL protein, primary screen (AID 1182). The settings on record: fluorescent protein binding, 635 nm, higher = more signal, called active from +8 up or from −8 down.
The next test concerns XIP peptide (Xip251-270). As to the kind of experiment: compounds binding XIP fragment 251-270 – biochemical, small-molecule microarray, fluorescence 635/667 nm, 0.5 µg/mL protein, primary screen (AID 1183). The note with it: fluorescence 635 nm, higher = more signal.
The nature of test [2]: blood-stage malaria parasite viability loss – strain 3D7, DAPI fluorescence, 100 nL, primary screen (AID 1184).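 Note: parasites grown inside human red blood cells in medium with human serum.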 The note with it: P. falciparum 3D7 growth, 3 d, higher = more signal.
For test [3], the target named is Homeobox protein Hox-A13 (Mus musculus) (UniProt Q62424). As to the kind of experiment: disruptors of Hoxa13 oligonucleotide interaction – biochemical, fluorescence polarization, labeled oligonucleotide, primary screen (AID 1185). The note with it: Hoxa13:DNA binding, 15 min, higher = more signal, called active from +8 up or from −8 down. (Polarisation of emitted light reports the rotation of a fluorescent probe.)
Chain of Homeobox protein Hox-A13 (Mus musculus) (Q62424 whole entry, looked up): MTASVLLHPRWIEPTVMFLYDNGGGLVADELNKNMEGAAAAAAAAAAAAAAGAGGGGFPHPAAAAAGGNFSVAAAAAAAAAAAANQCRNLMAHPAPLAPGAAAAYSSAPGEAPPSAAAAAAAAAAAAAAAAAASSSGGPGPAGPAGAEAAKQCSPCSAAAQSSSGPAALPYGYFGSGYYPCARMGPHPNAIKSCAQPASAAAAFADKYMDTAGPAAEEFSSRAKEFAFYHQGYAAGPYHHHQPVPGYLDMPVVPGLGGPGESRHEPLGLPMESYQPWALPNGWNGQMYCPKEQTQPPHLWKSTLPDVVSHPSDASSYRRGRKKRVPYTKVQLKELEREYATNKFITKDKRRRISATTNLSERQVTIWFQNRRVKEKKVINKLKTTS

A short description of test [4]: blockers of DNA damage checkpoint Chk1 activation – imaging, HeLa, hydroxyurea, phospho-Chk1 antibody, percent positive cells, primary screen (AID 1186). The settings on record: hydroxyurea-induced phospho-Chk1 immunofluorescence imaging, higher = more signal.
The nature of test [5]: blockers of DNA damage checkpoint Chk1 activation – imaging, HeLa, hydroxyurea, phospho-Chk1 nuclear intensity, primary screen (AID 1187). The settings on record: hydroxyurea-induced phospho-Chk1 immunofluorescence imaging, higher = more signal.

In the case of `CC(C)N1CC=CC23O[C@@H]4C=CCOC(=O)[C@@H]4[C@H]2C(=O)N(CCCO)[C@@H]3C1=O` (stereo partly specified), the composite z-score is 0.816 (inactive) in test [1] and 0.749 in the test with XIP peptide (Xip251-270). Further, the z-score is -1.91 in test [2], -3.62 (inactive) in test [3], 0.762 (inactive) in test [4] and 0.0478 (inactive) in test [5].
For `COCCCNC(=O)[C@@]1(Cc2ccccc2N=[N+]=[N-])COC(c2ccc(OCCCO)cc2)=N1`, the composite z-score in test [1] was 1 (inactive); in the test with XIP peptide (Xip251-270) it was 0.626. The z-score in test [2] was -2.06; in test [3] it was -5.18 (inactive); in test [4], -0.0232 (inactive); in test [5] it was -0.101 (inactive).
Turning to `C=C(CCCC)/C(=C/C[C@@H](OC(=O)c1ccncc1)c1ccccc1OCCO)c1cnc2ccccc2c1`, the composite z-score in test [1] is 0.0648 (inactive); in the test on XIP peptide (Xip251-270) it was 0.647. The z-score in test [2] was -3.02; in test [3] it was -3.49 (inactive); in test [4], 0.294 (inactive); in test [5] it was -0.0646 (inactive).
As to `CC(C)C[C@@H]1NC(=O)[C@@H]2C[C@H](C(=O)NCCCCCN)[C@H](c3ccc(O)cc3)N2C1=O`, the composite z-score in test [1] was 0.0938 (inactive); in the test with XIP peptide (Xip251-270), 0.725. Also, the z-score was 0.179 in test [2], -1.88 (inactive) in test [3], -0.223 (inactive) in test [4] and 0.0212 (inactive) in test [5].
In the case of `COc1ccc(CCNC(=O)[C@@H]2c3ccccc3C(=O)N(Cc3cc(C(F)(F)F)cc(C(F)(F)F)c3)[C@H]2c2ccc(CO)cc2)cc1`, the composite z-score in test [1] was 0.381 (inactive); with XIP peptide (Xip251-270) it was 0.649. The z-score in test [2] was -1.17; in test [3], -2.92 (inactive); in test [4] it was -0.198 (inactive); in test [5] it was 0.173 (inactive).
For `CCC[C@@H]1C[C@@]1(CCC)[C@@H](NC(=O)OCc1ccccc1)c1ccc(-c2ccccc2)cc1`, the composite z-score in test [1] is -0.384 (inactive); in the test with XIP peptide (Xip251-270), -0.237. For the same molecule, the z-score is -0.54 in test [2], -3.15 (inactive) in test [3], 0.977 (inactive) in test [4] and 0.198 (inactive) in test [5].
In the case of `Cc1ccc(S[C@]2(C(=O)O)CC(=O)N(Cc3ccccc3Cl)[C@@H]2c2ccc(CO)cc2I)cc1`, the composite z-score was -0.62 (inactive) in test [1] and 0.261 in the test with XIP peptide (Xip251-270). In addition, the z-score was 0.204 in test [2], -2.54 (inactive) in test [3], 0.0343 (inactive) in test [4] and 0.0261 (inactive) in test [5].
Consider `COc1ccc(C(O)C2C=CC3C(=O)N(c4ccccc4)C(=O)C3N2Nc2ccc([N+](=O)[O-])cc2)cc1` (stereo unspecified), for which the composite z-score in test [1] was 0.584 (inactive); in the test on XIP peptide (Xip251-270), 0.797. The z-score was -0.906 in test [2], -3.98 (inactive) in test [3], 0.895 (inactive) in test [4] and -0.355 (inactive) in test [5].
For the molecule `O=C(N1CCCCC1)[C@@]1(CCS(=O)(=O)c2ccccc2)COC(c2ccc(OCCCO)cc2)=N1`, the composite z-score in test [1] is 1.16 (inactive); in the test on XIP peptide (Xip251-270), 0.809. In addition, the z-score was -2 in test [2], -5.2 (inactive) in test [3], -0.0331 (inactive) in test [4] and -0.187 (inactive) in test [5].
For `C=CCN1C(=O)[C@@]2(CCS(=O)(=O)c3ccccc3)N=C(c3ccc(OCCCO)cc3)O[C@H]2c2ccccc21`, the composite z-score in test [1] is 0.404 (inactive); in the test on XIP peptide (Xip251-270), 0.713. Moreover, the z-score is -2.05 in test [2], -2.47 (inactive) in test [3], -0.477 (inactive) in test [4] and -0.37 (inactive) in test [5].
As for `COC(=O)[C@@]1(Cc2ccc(OC)cc2)[C@H]2c3cc(C(=O)N(C)C)n(C[C@H](O)CO)c3C[C@H]2CN1C(=O)c1ccccc1`, the composite z-score in test [1] was 0.309 (inactive); in the test on XIP peptide (Xip251-270), -0.587. Further, the z-score in test [2] is -1.74; in test [3], -3.35 (inactive); in test [4], 0.708 (inactive); in test [5] it was 0.22 (inactive).
Consider `O=C1OCCC=C[C@H]2OC34C=CCN(Cn5nnc6ccccc65)C(=O)[C@H]3N(CCCCCCO)C(=O)[C@@H]4C12` (stereo partly specified), for which the composite z-score in test [1] was 1.62 (inactive); with XIP peptide (Xip251-270), -0.948. Besides, the z-score in test [2] was 0.006; in test [3] it was -3.78 (inactive); in test [4], -0.667 (inactive); in test [5], -0.21 (inactive).
Turning to `CC(CO)N1C(=O)[C@@H]2[C@H]3C(=O)OCC=C[C@H]3OC23C=CCN(Cc2ccccc2)C(=O)[C@@H]13` (stereo partly specified), the composite z-score was -0.542 (inactive) in test [1] and 0.189 in the test on XIP peptide (Xip251-270). The z-score in test [2] was -0.379; in test [3], -2.5 (inactive); in test [4] it was -0.539 (inactive); in test [5] it was -0.113 (inactive).
Regarding `CCCC[C@@H]1C[C@H]1[C@@H](NC(=O)c1cccs1)c1ccc(C(F)(F)F)cc1`, the figures for the composite z-score (in test [1]; in the test with XIP peptide (Xip251-270)) were -0.011 (inactive) and -0.289, respectively. Also, the z-score is -0.41 in test [2], -0.891 (inactive) in test [3], 0.984 (inactive) in test [4] and 0.516 (inactive) in test [5].
As to `C=CCC(OC(C)=O)[C@@H]1[C@@H](N(Cc2cccc3ccccc23)C(=O)Cc2ccc(OC)cc2)c2cc(OCCCO)ccc2N1C(=O)c1ccc2ccccc2n1` (stereo partly specified), the composite z-score was 1.24 (inactive) in test [1] and -0.248 in the test on XIP peptide (Xip251-270). For the same molecule, the z-score was -2.54 in test [2], -2.7 (inactive) in test [3], -2.34 (inactive) in test [4] and -1.44 (inactive) in test [5].
For the molecule `O=C1OCCC/C=C\[C@H]2OC34C=CCN(CCN5CCOCC5)C(=O)[C@H]3N(CCCCCCO)C(=O)[C@@H]4C12` (stereo partly specified), the composite z-score in test [1] was 3.43 (inactive); in the test on XIP peptide (Xip251-270), 0.299. The z-score is -0.282 in test [2], -6.22 (inactive) in test [3], -0.039 (inactive) in test [4] and 0.587 (inactive) in test [5].

The values are drawn from PubChem BioAssay.
